TDP1 cell noCPT: qHTS for Inhibitors of human tyrosyl-DNA phosphodiesterase 1 (TDP1): qHTS in cells in absence of CPT | DT40 Tdp1-/- hTDP1 cells, no CPT, ATP luminescence, 48 h | Potency, µM (titrated, usually from 46.2 µM), inactives show at the top dose activity change, negative = growth inhibition, usual class: inhibitors | 420,000 tested, 15% active | AID 686978, 2013; also: potency is read from the fitted curve at half-maximal effect; nearly all actives have a fitted effect of over 55% in size
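Camptothecin absent (DMSO only). Human TDP1-complemented DT40 knockout cells, 400 cells/well, 37 °C for minimum 48 hr; ATP measured via CellTiter-Glo, 30 min dark incubation, luminescence.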
ELG1 repair inh: ELG1-dependent DNA repair inhibition; Potency, µM (series often up to 46.1 µM), for inactives: top-dose activity change, negative = inhibition, usual class: inhibitors; HEK293T ELG1-luciferase reporter, luminescence, 16 h; DNA damage induced by 5-fluorouridine; AID 504467; 330,000 tested, 2.3% active; also: potency is read from the fitted curve at half-maximal effect; nearly all actives have a fitted effect of over 55% in size
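Overnight (16 hr) co-exposure of 2,000 cells/well to 5-fluorouridine and compound at 37 °C preceded detection. Luciferase was quantified via ONE-Glo luminescence; loss of signal denotes inhibition.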
IL1B secr inh: inflammasome signaling inhibition, IL-1 beta readout. activity change, % at 57.5 µM. 360,000 tested, 4.7% active. THP-1 LPS/ATP IL-1B secretion, AlphaLISA, 16 h; active compounds read low; in the data active = activity change below about -50%; inconclusive = mostly about -30% to -49%
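Secreted IL-1B measured by AlphaLISA bead assay after 16 h compound exposure of THP-1 cells; compounds (final up to 57.5 uM) added 1 h before LPS (250 ng/mL) and ATP (1.25 mM) stimulation; lower signal means less secretion.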
HT1080NT lethal: kills 2HG-producing HT-1080-NT fibrosarcoma cells | HT-1080-NT fibrosarcoma viability, CellTiter-Glo ATP luminescence, 48 h | Potency, µM (series often up to 46.1 µM), without a hit: top-dose activity, negative = less viability, most hits filed as cytotoxic | 360,000 tested, 1.6% active | AID 686970;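 also: NT is the 2HG producing partner of a matched IDH1 knockdown line; potency is read from the fitted curve at half-maximal effect; 0% = DMSO-treated cells and -100% = media-only wells without cells; nearly all actives have a fitted effect of over 55% in size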
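A 48-hour cytotoxicity screen used HT-1080-NT cells plated 2 hours before compound delivery. ATP-based CellTiter-Glo luminescence measured viability, normalized to DMSO and no-cell controls.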
DT40 TDP1 CPT: DT40-hTDP1 cell growth loss with CPT; chicken DT40 Tdp1-/-;hTDP1 cells + 20 nM CPT, ATP luminescence, 48 h; 420,000 tested, 12% active; Potency, µM (top dose mostly 46.2 µM), inactives show top-dose activity change, negative = growth inhibition, usual class: inhibitors; also: potency is read from the fitted curve at half-maximal effect; nearly all actives have a fitted effect of over 55% in size
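Cell growth measured by CellTiter-Glo luminescence after a minimum 48 h, 37 C compound exposure with 20 nM CPT in Tdp1-knockout DT40 cells stably expressing hTDP1, seeded 400/well; qHTS titration format.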
HT1080 IDH1KD tx: HT-1080 IDH1 knockdown cell toxicity (counter line); HT-1080 IDH1 knockdown viability, ATP luminescence, 48 h; Potency, µM (titrated, usually from 46.1 µM), for the others: at the highest dose activity, negative = toxicity, most hits filed as cytotoxic; 360,000 tested, 2% active; AID 686971;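 also: potency is read from the fitted curve at half-maximal effect; 0% = DMSO wells and -100% = cell-free medium wells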
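Using the IDH1-knockdown HT-1080 line run in the same batch and compound series as the NT line, viability after 48 h at 37 °C was determined by CellTiter-Glo luminescence and expressed as % activity.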
* hit, by the source's call; ? = inconclusive; / = no result shown; [ ] = remark or other dose. The list is not random: actives were taken first. Their share in the collection is about 19%. Unless noted, calls follow the shape of the dose curve; as a rule, active = well fitted curve in the direction sought with a large enough effect; inconclusive = small, poorly fitted or top-dose-only effect, or another doubt; inactive = no such curve, though single readings can be large; an effect the other way counts as inactive or inconclusive. Unless noted, % is scaled to controls: 0 for no effect and ±100 for the full control effect.

SMILES	TDP1 cell noCPT	ELG1 repair inh	IL1B secr inh	HT1080NT lethal	DT40 TDP1 CPT	HT1080 IDH1KD tx
CC(C)(C)NC(=O)COC(=O)c1ccccc1NC(=O)c1ccco1	-4%	-3%	52	16%	3%	5%
COc1ccc(OCC(=O)N(Cc2cccs2)c2ccc(OC)cc2)cc1	23µM*	/	/	/	16µM*	/
CC(C)NCCCCOc1ccccc1-c1ccccc1	/	-4%	/	/	/	/
COc1ccc(S(=O)(=O)N2CCN(C(=O)c3ccco3)CC2)cc1C(C)(C)C	?	-5%	-4	-11%	?	-4%
CCOc1ccc2oc(C(=O)Nc3ccc4c(c3)OCO4)c(C)c2c1	?	?	-50*	-5%	-4%	-14%
COCCn1c(N/N=C(C)/C=C/c2ccccc2)nc2c1c(=O)[nH]c(=O)n2C	/	4.6µM*	/	/	/	/
c1ccc2scnc2c1	-3%	/	3	/	0%	/
Cc1ccc(-c2nn(C(C)(C)C)c3ncnc(NS(=O)(=O)c4ccc([N+](=O)[O-])cc4)c23)cc1	18µM*	?	0	-22%	21µM*	-21%
N#Cc1cccc2c1-c1ccccc1/C2=N/NC(N)=S	18µM*	-25%	-58*	6.5µM*	?	21µM*
Cc1ccc(S(=O)(=O)CCC(=O)OC(C)c2nnc(-c3cccs3)o2)cc1 (configuration not stated)	-7%	0%	8	0%	-7%	11%
O=C(CCN1CCN(c2ccccc2)CC1)N/N=C/c1ccccc1O	-118%	?	141	?	?	21µM*
NC(=O)c1ccccc1NC(=O)CSc1nc2c(c(=O)[nH]1)CCCC2	?	0%	20	12µM*	?	16µM*
Cn1c(=O)[nH]c(=O)c2c1nc1n(CCO)c(-c3ccccc3)cn21	-25%	/	/	/	0%	/
O=C(Nc1ccc(S(=O)(=O)N2CCOCC2)cc1)c1cc([N+](=O)[O-])ccc1Cl	?	?	21	?	16µM*	?
O=S(=O)(c1ccc(-c2cnc(C3CC3)o2)cc1)N1CCN(c2ccc(F)cc2)CC1	0.41µM*	/	/	/	0.92µM*	/
CN(/N=C/c1ccc([N+](=O)[O-])o1)c1ccccc1	-20%	?	?	2%	0%	-1%
CCOc1cc(C(=O)NCc2ccccc2)ccc1OCC(=O)N1CCOCC1	4%	21%	0	-7%	9%	4%
O=C(NCc1ccco1)c1sc(=S)n2c1[nH]c(=O)c1ccccc12	?	-4%	-59*	-26%	-21%	?
CN(C(=O)CSc1nnnn1C)C1(C#N)CCCCC1	8%	17%	8	1%[9.24 µM]	-12%	21%
COc1ccc(C2CC(c3cccs3)=NN2C(=O)COC(=O)C2CCCCC2)cc1OC (configuration not stated)	?	5%	30	-4%	?	-12%
